PubChem BioAssay (EPA / NIEHS)
Inconclusive results are not listed. The source made the active and inactive calls. Rule for the calls, unless noted: active = hit-call score of the fitted dose curve at least 0.9, where 1 is the maximum; inactive = score below 0.9.

Legend:
PGR (gene 5241) [1] = biological target: PGR (gene 5241) (UniProt P06401); test: TOX21_PR_BLA_Followup_Agonist_ratio: Tox21 HEK293 Progesterone Receptor (PR) Agonism Beta-lactamase Follow-Up Assay, Ratio (AID 2283933; active = hit-call score of the fitted dose curve at least 0.9, where 1 is the maximum)
Chain of PGR (gene 5241) (P06401 whole entry, looked up): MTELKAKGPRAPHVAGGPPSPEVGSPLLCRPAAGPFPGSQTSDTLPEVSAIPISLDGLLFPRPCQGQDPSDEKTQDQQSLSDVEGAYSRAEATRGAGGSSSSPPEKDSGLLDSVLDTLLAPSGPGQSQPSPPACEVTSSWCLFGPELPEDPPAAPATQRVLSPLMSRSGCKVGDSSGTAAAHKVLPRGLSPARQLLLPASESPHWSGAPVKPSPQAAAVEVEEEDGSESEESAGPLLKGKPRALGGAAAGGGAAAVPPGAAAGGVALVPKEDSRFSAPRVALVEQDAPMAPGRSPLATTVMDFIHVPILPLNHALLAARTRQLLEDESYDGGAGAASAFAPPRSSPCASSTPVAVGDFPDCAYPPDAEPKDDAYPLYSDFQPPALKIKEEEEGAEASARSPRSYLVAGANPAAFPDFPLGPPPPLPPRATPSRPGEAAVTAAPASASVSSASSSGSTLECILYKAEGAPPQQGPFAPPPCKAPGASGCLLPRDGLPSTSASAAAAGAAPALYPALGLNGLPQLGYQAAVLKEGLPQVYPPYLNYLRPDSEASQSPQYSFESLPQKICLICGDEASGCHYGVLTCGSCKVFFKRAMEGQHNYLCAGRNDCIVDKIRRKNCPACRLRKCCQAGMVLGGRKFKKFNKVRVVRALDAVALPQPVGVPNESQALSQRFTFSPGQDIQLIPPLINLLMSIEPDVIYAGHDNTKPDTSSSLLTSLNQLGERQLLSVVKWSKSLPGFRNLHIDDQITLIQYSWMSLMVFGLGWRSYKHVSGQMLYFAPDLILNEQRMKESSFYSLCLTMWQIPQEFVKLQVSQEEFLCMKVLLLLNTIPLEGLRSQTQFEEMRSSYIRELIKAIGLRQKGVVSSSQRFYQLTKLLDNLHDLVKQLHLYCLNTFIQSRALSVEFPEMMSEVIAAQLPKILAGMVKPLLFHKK
How it was run: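 Agonist-mode follow-up in HEK293T cells carrying a UAS-driven beta-lactamase reporter, grown in 2% charcoal-stripped serum. Compounds act for 16 hr; activity is the ch2/ch1 cleavage ratio, with same-well CellTiter-Glo viability run in parallel.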

PGR (gene 5241) [2] = biological target: PGR (gene 5241) (UniProt P06401); test: TOX21_PR_BLA_Followup_Antagonist_ratio: Tox21 HEK293 Progesterone Receptor (PR) Antagonism Beta-lactamase Follow-Up Assay, Ratio (AID 2283934; active = hit-call score of the fitted dose curve at least 0.9, where 1 is the maximum;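 note: PR-UAS-bla HEK293T cells stimulated with 1 nM R5020 agonist for 16 hr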)
How it was run: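 Antagonist mode used 1 nM R5020 (final) as agonist on a beta-lactamase reporter line in HEK293T cells. Activity was taken from the substrate cleavage ratio after 16 hr exposure.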

PGR (gene 5241) [3] = biological target: PGR (gene 5241) (UniProt P06401); test: TOX21_PR_LUC_Followup_Agonist: Tox21 HEK293 Progesterone Receptor (PR) Agonism Luciferase Follow-Up Assay (AID 2283937)
How it was run: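 Agonist mode: reporter cells carrying PR-A and luciferase are treated 16 h with test compounds at 37C. Luciferase induction is measured by luminescence and fitted upward against DMSO.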

[4] = STM_H9_OrnCyssISnorm_ratio: Stemina devTOX quickPredict H9 human embryonic stem cell (hESC)-based Assay for Ornithine (ORN):Cystine (CYSS) Ratio (AID 2283714; active = hit-call score of the fitted dose curve at least 0.9, where 1 is the maximum)
How it was run: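 Undifferentiated H9 hESCs were exposed to compound for 72h with media and chemical replaced every 24h. Final 24-h conditioned media were deproteinized and analysed by UPLC-HRMS. ORN and CYSS peak areas were normalized to C13 internal standards and the ratio taken versus 0.1% DMSO.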

[5] = CCTE_Mundy_HCI_Cortical_Synap_Neur_Matur_NeuriteSpotCountPerNeuriteLength: CCTE's Synaptogenesis and Neurite Maturation Assay in rat cortical cells for Neurite Spot Count per Neurite Length, Mundy Lab (AID 2284210)
How it was run: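 Rat primary cortical cultures, glia arrested with AraC at DIV 5, were dosed with media change at DIV 7 and fixed at DIV 12. Synaptophysin puncta per MAP2-labelled neurite length were quantified by high-content imaging versus DMSO.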

[6] = CCTE_Mundy_HCI_Cortical_Synap_Neur_Matur_BPCount: CCTE's Synaptogenesis and Neurite Maturation Assay in rat cortical cells for Branch Point Count, Mundy Lab (AID 2284211)
How it was run: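 Branch point number is quantified by automated imaging of fluorescently labelled neurites and synapses in rat primary cortical neurons exposed from DIV 7 to DIV 12. Activity is analysed relative to DMSO negative control.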

[7] = CCTE_Mundy_HCI_Cortical_NOG_NeuriteCount: CCTE's Neurite Outgrowth Assay in rat cortical cells for Neurite Count, Mundy Lab (AID 2284212);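 note: cells fixed about two days after chemical exposure began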
How it was run: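 Neurite number per cell from high-content imaging of betaIII-tubulin immunostaining, with Hoechst nuclear counterstain.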

[8] = CCTE_Mundy_HCI_Cortical_NOG_NeuriteLength: CCTE's Neurite Outgrowth Assay in rat cortical cells for Neurite Length, Mundy Lab (AID 2284213);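 for AC50: neurites imaged about 48 to 50 h after chemical exposure began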
How it was run: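 Neurite length was read by high-content imaging of βIII-tubulin-labelled neurites in rat primary cortical cultures. Activity was fitted relative to DMSO.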

[9] = CCTE_Mundy_HCI_Cortical_Synap_Neur_Matur_NeuriteLength: CCTE's Synaptogenesis and Neurite Maturation Assay in rat cortical cells for Neurite Length, Mundy Lab (AID 2284214)
How it was run: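 Neurite length in rat primary cortical cultures is imaged after MAP2, synaptophysin and Hoechst staining. Dosing starts DIV 7, ending DIV 12; DMSO serves as negative control and baseline.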

[10] = CCTE_Mundy_HCI_Cortical_Synap_Neur_Matur_NeuriteSpotCountPerNeuron: CCTE's Synaptogenesis and Neurite Maturation Assay in rat cortical cells for Neurite Spot Count per Neuron Count, Mundy Lab (AID 2284215)
How it was run: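 Developing rat cortical neurons, with glia suppressed by AraC, are exposed to chemicals from DIV 7 to DIV 12. Automated fluorescence imaging of MAP2-labelled neurites and synaptophysin puncta yields a count per neuron, normalised against DMSO wells.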

[11] = CCTE_Mundy_HCI_Cortical_Synap_Neur_Matur_SynapseCount: CCTE's Synaptogenesis and Neurite Maturation Assay in rat cortical cells for Synapse Count, Mundy Lab (AID 2284218)
How it was run: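 Synapse count per neuron is measured in rat cortical neurons exposed to chemicals between DIV 7 and DIV 12, with glial growth arrested by AraC at DIV 5. Synaptophysin and MAP2 staining is imaged automatically; activity is fitted relative to DMSO.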

[12] = CCTE_Mundy_HCI_Cortical_Synap_Neur_Matur_NeuriteCount: CCTE's Synaptogenesis and Neurite Maturation Assay in rat cortical cells for Neurite Count, Mundy Lab (AID 2284222);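 note: exposure from day 7 to day 12 in vitro with readout at day 12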
How it was run: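 In this multiplexed morphology readout, rat primary cortical neurons are fixed at DIV 12 following dosing at DIV 7 and stained for MAP2, synaptophysin and nuclei. High-content image analysis yields neurite count.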

[13] = CCTE_Mundy_HCI_Cortical_Synap_Neur_Matur_CellBodySpotCount: CCTE's Synaptogenesis and Neurite Maturation Assay in rat cortical cells for Cell Body Spot Count, Mundy Lab (AID 2284223)
How it was run: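 Chemicals were applied to AraC-treated rat primary cortical cells at DIV 7 and measured at DIV 12. Fixed cells were labelled for MAP2, synaptophysin and nuclei, and high-content imaging gave cell body synaptophysin spot counts per neuron relative to DMSO.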

[14] = CCTE_Mundy_HCI_Cortical_NOG_BPCount: CCTE's Neurite Outgrowth Assay in rat cortical cells for Branch Point Count, Mundy Lab (AID 2284237);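 for AC50: branch points counted about two days after chemical exposure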
How it was run: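 Measured 50.33 h after dosing, this morphology endpoint uses rat primary cortical cultures labelled for betaIII-tubulin. Branch points are quantified by high-content imaging, with DMSO as negative control and baseline.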

[15] = CCTE_Mundy_HCI_Cortical_Synap_Neur_Matur_NeuronCount: CCTE's Synaptogenesis and Neurite Maturation Assay in rat cortical cells for Neuron Count, Mundy Lab (AID 2284242; active = hit-call score of the fitted dose curve at least 0.9, where 1 is the maximum;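 for AC50: neuron number from Hoechst nuclei and MAP2 staining by high-content imaging; hits reduce neuron count versus DMSO baseline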)
How it was run: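 Imaging-based neuron count in rat cortical cultures after chemical exposure from DIV 7 to DIV 12, with AraC added at DIV 5. Activity is fitted relative to DMSO.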

[16] = IUF_NPC5_oligodendrocyte_differentiation_120hr: Leibniz Research Institute for Environmental Medicine (IUF) 120-hour Oligodendrocyte Differentiation Assay (NPC5) (AID 2284304; active = hit-call score of the fitted dose curve at least 0.9, where 1 is the maximum;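 note: primary human fetal neural progenitor spheres plated to migrate and differentiate; share of O4-positive cells among Hoechst nuclei found by CNN image analysis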)
How it was run: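 After plating on poly-D-lysine/laminin, fetal-derived hNPC spheres differentiated for 120 h at 37C in compound-containing N2 medium, refreshed by half on day 3. O4 immunostaining over Hoechst nuclei in the migration zone gave oligodendrocyte percentage relative to DMSO.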

[17] = TAMU_PeakParms_SingleDonor1434_Asystole: Texas A&M University (TAMU) 1.5-hr Human Induced Pluripotent Stem Cell (iPSC)-derived Cardiomyocytes Calcium (Ca+2) Flux Assay for Cardiotoxicity: Asystole (quiescence of beating) (AID 2284328; active = hit-call score of the fitted dose curve at least 0.9, where 1 is the maximum)
How it was run: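 Human iPSC-derived cardiomyocytes (donor 1434) were exposed to 0.2, 1, 10 and 100 uM compound in 0.5% DMSO for 90 min at 37C. Ca2+-dye fluorescence gave average peak frequency; POD is EC95, a 95% beat-rate drop versus DMSO.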

[18] = read-out: Tumor necrosis factor receptor superfamily member 6 (Homo sapiens) (UniProt P25445); test: LTEA_HepaRG_FAS: Life Technologies and Expression Analysis (LTEA) Assay for Fas cell surface death receptor (FAS) using HepaRG (AID 2283447); settings: mRNA level, 48 h; actives raise or lower the signal
How it was run: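 Differentiated human HepaRG cells, pre-cultured 48 h, were exposed in duplicate for 48 h to 8-point half-log concentrations (top 100 uM, 0.5% DMSO) in serum-free induction medium; FAS mRNA measured by qRT-PCR, normalized to ACTB/GAPDH/POLR2A, bidirectional fit versus DMSO.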

[19] = read-out: Fatty acid synthase (Homo sapiens) (UniProt P49327); test: LTEA_HepaRG_FASN: Life Technologies and Expression Analysis (LTEA) Assay for Fatty Acid Synthase (FASN) using HepaRG (AID 2283448); settings: mRNA level, 48 h; actives raise or lower the signal
How it was run: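 Transcript-level assay: HepaRG liver cells are treated for 48 h across an eight-point range topping at 100 uM, and FASN mRNA, normalized to three housekeeping genes, is compared with DMSO controls in both directions.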

[20] = read-out: Cyclin D2 (CCND2), CCND2 (gene 894); test: LTEA_HepaRG_CCND2: Life Technologies and Expression Analysis (LTEA) Assay for Cyclin D2 (CCND2) using HepaRG (AID 2283449); settings: mRNA level, 48 h; actives raise or lower the signal;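 note: CCND2 transcript measured by TaqMan qRT-PCR and normalised to three housekeeping genes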
How it was run: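 Differentiated human HepaRG cells were exposed for 48 h in serum-free induction medium to eight half-log concentrations topping at 100 uM (0.5% DMSO vehicle). CCND2 mRNA was quantified by TaqMan qRT-PCR, normalised to ACTB, GAPDH and POLR2A, and fitted bidirectionally against DMSO.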

Chain of Fatty acid synthase (Homo sapiens) (P49327 whole entry, looked up): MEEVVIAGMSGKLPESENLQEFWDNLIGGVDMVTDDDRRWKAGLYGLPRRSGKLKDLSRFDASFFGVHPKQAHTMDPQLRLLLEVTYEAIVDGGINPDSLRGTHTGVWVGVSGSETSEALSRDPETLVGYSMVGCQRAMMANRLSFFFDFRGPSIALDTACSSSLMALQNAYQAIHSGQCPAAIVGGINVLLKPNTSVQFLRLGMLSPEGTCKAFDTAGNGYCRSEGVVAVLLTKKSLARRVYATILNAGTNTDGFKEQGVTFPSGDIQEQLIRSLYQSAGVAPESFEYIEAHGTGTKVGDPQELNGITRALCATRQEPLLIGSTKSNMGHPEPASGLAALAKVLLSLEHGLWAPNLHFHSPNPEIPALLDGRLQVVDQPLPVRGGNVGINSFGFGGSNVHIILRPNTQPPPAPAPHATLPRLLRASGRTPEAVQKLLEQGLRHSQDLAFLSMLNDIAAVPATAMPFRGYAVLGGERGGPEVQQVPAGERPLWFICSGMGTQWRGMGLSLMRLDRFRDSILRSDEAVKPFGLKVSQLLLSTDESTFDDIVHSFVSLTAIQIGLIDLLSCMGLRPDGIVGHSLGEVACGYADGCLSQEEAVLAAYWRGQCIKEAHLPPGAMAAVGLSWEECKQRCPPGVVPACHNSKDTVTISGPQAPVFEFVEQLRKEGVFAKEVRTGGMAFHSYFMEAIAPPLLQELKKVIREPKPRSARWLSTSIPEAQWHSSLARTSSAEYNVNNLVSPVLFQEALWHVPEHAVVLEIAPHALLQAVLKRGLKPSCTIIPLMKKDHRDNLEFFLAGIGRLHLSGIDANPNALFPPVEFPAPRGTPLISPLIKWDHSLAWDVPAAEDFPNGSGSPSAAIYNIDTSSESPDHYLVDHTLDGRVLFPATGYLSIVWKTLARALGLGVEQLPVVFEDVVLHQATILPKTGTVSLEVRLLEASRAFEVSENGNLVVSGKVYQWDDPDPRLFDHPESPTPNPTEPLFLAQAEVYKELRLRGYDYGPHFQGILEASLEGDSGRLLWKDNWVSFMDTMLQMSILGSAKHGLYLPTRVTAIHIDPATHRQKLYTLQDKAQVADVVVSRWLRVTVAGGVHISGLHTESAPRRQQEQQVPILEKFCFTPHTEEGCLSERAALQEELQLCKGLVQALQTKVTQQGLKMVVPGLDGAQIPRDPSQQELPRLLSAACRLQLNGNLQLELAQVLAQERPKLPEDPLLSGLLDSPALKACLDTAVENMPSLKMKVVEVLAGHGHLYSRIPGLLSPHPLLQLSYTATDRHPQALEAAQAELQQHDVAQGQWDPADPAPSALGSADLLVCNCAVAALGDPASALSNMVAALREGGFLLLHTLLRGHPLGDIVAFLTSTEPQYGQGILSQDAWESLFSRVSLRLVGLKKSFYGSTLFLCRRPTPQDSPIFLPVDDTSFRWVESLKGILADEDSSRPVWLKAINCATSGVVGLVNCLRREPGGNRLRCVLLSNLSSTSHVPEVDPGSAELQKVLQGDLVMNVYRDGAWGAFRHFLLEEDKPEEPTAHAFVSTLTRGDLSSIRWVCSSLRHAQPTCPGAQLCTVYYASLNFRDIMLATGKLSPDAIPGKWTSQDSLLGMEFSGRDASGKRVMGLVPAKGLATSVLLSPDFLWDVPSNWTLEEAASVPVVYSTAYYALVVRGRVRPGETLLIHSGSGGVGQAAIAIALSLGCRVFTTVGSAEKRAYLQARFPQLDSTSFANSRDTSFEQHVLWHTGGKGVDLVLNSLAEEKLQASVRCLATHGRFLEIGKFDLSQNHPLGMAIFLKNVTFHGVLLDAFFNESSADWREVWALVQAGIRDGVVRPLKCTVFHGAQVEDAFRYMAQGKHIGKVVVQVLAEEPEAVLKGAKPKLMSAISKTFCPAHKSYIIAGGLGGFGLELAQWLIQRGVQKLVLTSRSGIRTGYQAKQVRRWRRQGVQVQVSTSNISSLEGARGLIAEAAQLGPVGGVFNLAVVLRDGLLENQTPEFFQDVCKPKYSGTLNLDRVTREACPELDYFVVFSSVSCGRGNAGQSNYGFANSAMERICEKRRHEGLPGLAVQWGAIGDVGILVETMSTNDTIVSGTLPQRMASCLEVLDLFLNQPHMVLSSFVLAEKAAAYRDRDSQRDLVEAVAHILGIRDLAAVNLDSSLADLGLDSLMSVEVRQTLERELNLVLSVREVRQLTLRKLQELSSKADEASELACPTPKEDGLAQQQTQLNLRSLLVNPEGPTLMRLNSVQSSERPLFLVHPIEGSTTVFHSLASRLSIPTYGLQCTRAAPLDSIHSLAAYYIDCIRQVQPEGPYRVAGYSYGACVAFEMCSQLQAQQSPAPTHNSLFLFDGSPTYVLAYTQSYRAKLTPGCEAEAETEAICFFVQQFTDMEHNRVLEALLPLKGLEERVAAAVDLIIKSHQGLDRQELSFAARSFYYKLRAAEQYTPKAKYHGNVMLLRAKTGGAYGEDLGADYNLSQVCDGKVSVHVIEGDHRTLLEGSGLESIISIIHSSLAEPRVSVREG

N#Cc1cc(I)c(O)c(I)c1
outcome (PGR (gene 5241) [1]): inactive | outcome (PGR (gene 5241) [2]): inactive | outcome (PGR (gene 5241) [3]): inactive

Cc1ccc(OP(=O)(Oc2ccc(C)cc2)Oc2ccc(C)cc2)cc1 (tested in a mixture with another compound)
AC50 [4]: 61.9 µM (active) | AC50 [5]: 15 µM (active) | outcome [6]: inactive | AC50 [7]: 20.6 µM (active) | AC50 [8]: 21.4 µM (active) | outcome [9]: inactive | AC50 [10]: 15 µM (active) | AC50 [11]: 15 µM (active) | outcome [12]: inactive | outcome [13]: inactive | AC50 [14]: 20.2 µM (active) | AC50 [15]: 24 µM (active) | outcome [16]: inactive | AC50 [17]: 7.7 µM (active)

N#CCCCCC#N
outcome [18]: inactive | outcome [19]: inactive | outcome [20]: inactive

CNC(=N[N+](=O)[O-])NCC1CCOC1 (stereo not given)
outcome [5]: inactive | outcome [6]: inactive | outcome [7]: inactive | outcome [8]: inactive | AC50 [9]: 0.0157 µM (active) | AC50 [10]: 0.00988 µM (active) | AC50 [11]: 0.00885 µM (active) | outcome [12]: inactive | outcome [13]: inactive | outcome [14]: inactive | outcome [15]: inactive

CC(C)CCCCCCCOP(=O)(Oc1ccccc1)Oc1ccccc1
AC50 [16]: 5.15 µM (active) | outcome [17]: inactive

O=C(CCl)c1ccccc1
outcome [18]: inactive | outcome [19]: inactive | outcome [20]: inactive

C[C@]12CC[C@H]3[C@@H](CC[C@@]45O[C@@H]4C(O)=C(C#N)C[C@]35C)[C@@H]1CC[C@@H]2O
outcome (PGR (gene 5241) [1]): inactive | outcome (PGR (gene 5241) [2]): inactive | outcome (PGR (gene 5241) [3]): inactive

O=C1C(Cl)=C(Cl)C(=O)C(Cl)=C1Cl
outcome [4]: inactive
